The values below come from PubChem BioAssay (NCATS).

Several values for one entry are separate records, joined by “and”; a condition that tells them apart may be missing. Equal entries are not always repeated. Records with an inconclusive call do not appear. Entries that show only a call come without a potency. Activity calls are given as the source filed them. Calls come from the whole dose curve; as a rule, active = well fitted cell-killing curve with a large enough effect; inconclusive = small, poorly fitted or top-dose-only effect; inactive = flat fitted curve, though single readings scatter.
Potency is the fitted concentration of half-maximal effect.

One experiment in a line: Cellular viability qHTS for adrenocortical cancer (ACC) cell line SW-13 (AID 1963989).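 For activity (max response): cells grown in serum-free medium with ITS supplement.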 Note: nearly all actives have a fitted effect of over 65% in size. Particulars: SW-13 ACC cells viability, CellTiter-Glo, 48 h; activity (max response): active compounds read low. The method, boiled down:
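Compound titrations (up to 46 uM final, in DMSO) were applied to SW-13 cells for 48 h at 37C/5% CO2. Reading used CellTiter-Glo after 20 min at room temperature; fitted curves yielded IC50 and efficacy.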
As to `NNc1nncc2ccccc12`, the activity (max response) is 12.3% (inactive) and -11.3% (inactive).

For the compound `O=C(Nc1ccc([N+](=O)[O-])cc1)Nc1ccc([N+](=O)[O-])cc1`, the activity (max response) is 3.91% (inactive).

Turning to `Cc1nc(N)nc(N)c1-c1ccc(Cl)c(Cl)c1`, the Potency is 231 nM (active).

`CCc1ccc(C(=O)C(C)CN2CCCCC2)cc1` (configuration not stated): the activity (max response) is -7.06% (inactive).

On to `CC(=O)Nc1ccc(OCC(O)CNC(C)C)cc1` (configuration not stated), for which the activity (max response) was 9.26% (inactive).

Consider `CC(=O)Nc1c(I)c(NC(C)=O)c(I)c(C(=O)O)c1I`, for which the activity (max response) is 2.04% (inactive).

For `O=C(NCCO[N+](=O)[O-])c1cccnc1`, the activity (max response) is 2.63% (inactive) and 5.13% (inactive).

Take `N#C[C@H]1C[C@H]2C[C@@H]2N1C(=O)[C@@H](N)C12CC3CC(CC(O)(C3)C1)C2`: the activity (max response) was 11.7% (inactive).

Take `CC1(C)O[C@@H]2C[C@H]3[C@@H]4C[C@H](F)C5=CC(=O)CC[C@]5(C)[C@H]4[C@@H](O)C[C@]3(C)[C@]2(C(=O)CO)O1`: the activity (max response) was 3.69% (inactive).

As to `C[C@@H]1C[C@H]2[C@@H]3CCC4=CC(=O)C=C[C@]4(C)[C@@]3(F)[C@@H](O)C[C@]2(C)[C@@]1(O)C(=O)COC(=O)c1ccncc1`, the activity (max response) was -0.514% (inactive).

Take `CC1(C)S[C@@H]2[C@H](NC(=O)C(c3ccccc3)S(=O)(=O)O)C(=O)N2[C@H]1C(=O)O` (some centres not stated): the activity (max response) is 8.35% (inactive).

As to `O=c1[nH]cc(F)c(=O)[nH]1`, the activity (max response) was -6.36% (inactive).

`COc1nccc(-c2c(-c3ccc(F)cc3)ncn2C2CCC(O)CC2)n1` (configuration not stated): the activity (max response) was -14% (inactive).

With `COc1cc(Nc2ncc3c(n2)-c2ccc(Cl)cc2C(c2c(F)cccc2OC)=NC3)ccc1C(=O)O`, the Potency was 31600 nM (active).

`Cc1ccc(C(=O)C(C)CN2CCCCC2)cc1` (configuration not stated): the activity (max response) is -5.23% (inactive).

A short description of another experiment: Cellular viability qHTS for adrenocortical cancer (ACC) cell line NCI-H295R (AID 1963990). Note: nearly all actives have a fitted effect of over 60% in size. Particulars: CellTiter-Glo ATP luminescence, 48 h; series mostly up to 46.1 µM. The method, boiled down: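 Readout: CellTiter-Glo luminescence, 20 min RT. Exposure: 48 h, 37C/5% CO2. Cells: NCI-H295R, ITS-DMEM serum-free. Range: up to 46 uM. Analysis: 4PL fit, IC50 plus efficacy.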
A general note: Quantitative high-throughput screening tests each substance at several concentrations.
Consider `CC(C)c1noc(N2CCC(COc3ccc(-c4ccc(S(C)(=O)=O)cc4)nc3)CC2)n1`, for which the Potency result was “inactive”.

Turning to `CS(=O)(=O)c1ccc([C@@H](O)[C@@H](CO)NC(=O)C(Cl)Cl)cc1`, the Potency result was “inactive”.

For `COC(=O)N[C@@H](C)CNc1nccc(-c2cn(C(C)C)nc2-c2cc(Cl)cc(NS(C)(=O)=O)c2F)n1`, the Potency result was “inactive”.

In the case of `O=c1c(O)c(-c2ccc(O)cc2O)oc2cc(O)cc(O)c12`, the Potency entry is “inactive”.

For `O=C(NC[C@H](O)CN1CCc2ccccc2C1)c1cc(NC2COC2)ncn1`, the Potency entry is “inactive”.

As for `CNC(=O)c1ccc(-c2cnc3ncc(Cc4ccc5ncccc5c4)n3n2)cc1F`, the Potency entry is “inactive”.

`COc1ccc(CCN2CCN(CCCc3ccccc3)CC2)cc1OC`: the Potency result was “inactive”.

As to `CC(S)C(=O)NCC(=O)O` (configuration not stated), the Potency result is “inactive”.

Take `NNc1nncc2ccccc12`: the Potency result was “inactive”.

Consider `O=C(NCCO[N+](=O)[O-])c1cccnc1`, for which the Potency entry is “inactive”.

For `N#C[C@H]1C[C@H]2C[C@@H]2N1C(=O)[C@@H](N)C12CC3CC(CC(O)(C3)C1)C2`, the Potency entry was “inactive”.

`CC1(C)S[C@@H]2[C@H](NC(=O)C(c3ccccc3)S(=O)(=O)O)C(=O)N2[C@H]1C(=O)O` (some centres not stated): the Potency entry was “inactive”.

On to `O=c1[nH]cc(F)c(=O)[nH]1`, for which the Potency result was “inactive”.

In the case of `COc1nccc(-c2c(-c3ccc(F)cc3)ncn2C2CCC(O)CC2)n1` (configuration not stated), the Potency entry is “inactive”.

On to `CSc1cccc(Nc2ncc3cc(-c4c(Cl)cccc4Cl)c(=O)n(C)c3n2)c1`, for which the Potency entry is “inactive”.

Turning to `COc1cc(Nc2ncc3c(n2)-c2ccc(Cl)cc2C(c2c(F)cccc2OC)=NC3)ccc1C(=O)O`, the Potency was 2240 nM (active).

With `Cc1ccc(C(=O)C(C)CN2CCCCC2)cc1` (configuration not stated), the Potency entry is “inactive”.
